Results as given in PubChem BioAssay.
Calls of active or inactive are those of the source. Unless noted, how the calls were made is not given here.

Key:
[1] = resazurin metabolic signal in HepG2 cells – cell-based, resazurin fluorescence, 24 h, PK04 Diversity Set, profiling panel (AID 1172); details: HepG2 viability, higher = more signal
[2] = budding yeast growth changes without added modifier – OD600, strain BY4716, 24 h, basal condition, primary screen (AID 1173); details: S. cerevisiae BY4716 growth, OD600, 24 h; higher = more signal, called active from +8 up or from −8 down
[3] = viability profiling in MM1S myeloma cells – cell-based, resazurin fluorescence, basal, 24 h, PK04 Diversity Set, profiling panel (AID 1174); details: higher = more signal, called active from +8 up or from −8 down;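 further: MM1S multiple myeloma cell line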
[4] = target: Dihydroorotate dehydrogenase (quinone), mitochondrial (Plasmodium falciparum (isolate 3D7)) (UniProt Q08210); experiment: inhibition of P. falciparum DHODH – biochemical, C-terminal His tag, absorbance 600 nm, primary screen (AID 1175); details: PfDHODH enzyme, DCIP absorbance 600 nm; higher = more signal, called active from +8 up or from −8 down;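 further: recombinant parasite enzyme with a five histidine tag at its C terminus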
Sequence of Dihydroorotate dehydrogenase (quinone), mitochondrial (Plasmodium falciparum (isolate 3D7)) (Q08210 whole entry, looked up): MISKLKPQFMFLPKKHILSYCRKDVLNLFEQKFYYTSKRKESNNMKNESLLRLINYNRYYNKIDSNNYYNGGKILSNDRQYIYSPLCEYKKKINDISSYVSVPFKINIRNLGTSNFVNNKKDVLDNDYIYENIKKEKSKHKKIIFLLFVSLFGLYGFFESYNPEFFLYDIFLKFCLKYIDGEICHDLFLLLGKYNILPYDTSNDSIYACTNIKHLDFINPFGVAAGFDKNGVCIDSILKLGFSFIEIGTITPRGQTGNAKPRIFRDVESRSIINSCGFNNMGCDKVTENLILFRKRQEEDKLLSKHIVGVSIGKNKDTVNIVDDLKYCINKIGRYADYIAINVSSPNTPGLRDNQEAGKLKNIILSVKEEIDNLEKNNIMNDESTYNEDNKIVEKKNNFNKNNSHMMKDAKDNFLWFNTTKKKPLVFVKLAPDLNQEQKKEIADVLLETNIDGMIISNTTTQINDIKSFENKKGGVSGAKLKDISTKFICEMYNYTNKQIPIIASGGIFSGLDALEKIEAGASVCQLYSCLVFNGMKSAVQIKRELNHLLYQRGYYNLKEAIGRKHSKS

[5] = inhibition of PAO1 biofilm formation – strain PAO1, LB-PBS medium, absorbance 600 nm, primary screen (AID 1176); details: P. aeruginosa PAO1 growth/biofilm, A600, 12 h; higher = more signal
[6] = growth modulation of vineyard yeast isolate – strain RM11-1a, OD600, basal, 24 h, primary screen (AID 1177);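 further: cultures grown under basal conditions with no added stressor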; details: S. cerevisiae RM11-1a growth, OD600, 24 h; higher = more signal, called active from +8 up or from −8 down
[7] = growth of efflux-deficient E. coli DRC39 – strain DRC39, OD650, 24 h, E. coli filamentation inducers, primary screen (AID 1178);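 further: growth measured as culture turbidity by optical density at 650 nm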; details: E. coli DRC39 acrAB, higher = more signal, called active from +8 up or from −8 down
[8] = growth of efflux-deficient E. coli DRC39 – strain DRC39, OD650, 48 h, E. coli filamentation inducers, primary screen (AID 1179);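 further: screen aims at cell division blockers that make cells filament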; details: E. coli DRC39 delta-acrAB growth, higher = more signal, called active from +8 up or from −8 down
[9] = viability profiling in RPMI8226 myeloma cells – cell-based, resazurin fluorescence, basal, 24 h, PK04 Diversity Set, profiling panel (AID 1180); details: higher = more signal;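 further: RPMI8826 multiple myeloma cell line at 5000 cells per well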
[10] = target: E3 ubiquitin-protein ligase XIAP (Homo sapiens) (UniProt P98170); experiment: small molecules binding XIAP protein – biophysical, small-molecule microarray, fluorescence 635 nm, primary screen (AID 1181); details: higher = more signal;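 further: score merges 667 nm emission and signal to noise over triplicate slides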
Sequence of E3 ubiquitin-protein ligase XIAP (Homo sapiens) (P98170 whole entry, looked up, the tested form may be a part): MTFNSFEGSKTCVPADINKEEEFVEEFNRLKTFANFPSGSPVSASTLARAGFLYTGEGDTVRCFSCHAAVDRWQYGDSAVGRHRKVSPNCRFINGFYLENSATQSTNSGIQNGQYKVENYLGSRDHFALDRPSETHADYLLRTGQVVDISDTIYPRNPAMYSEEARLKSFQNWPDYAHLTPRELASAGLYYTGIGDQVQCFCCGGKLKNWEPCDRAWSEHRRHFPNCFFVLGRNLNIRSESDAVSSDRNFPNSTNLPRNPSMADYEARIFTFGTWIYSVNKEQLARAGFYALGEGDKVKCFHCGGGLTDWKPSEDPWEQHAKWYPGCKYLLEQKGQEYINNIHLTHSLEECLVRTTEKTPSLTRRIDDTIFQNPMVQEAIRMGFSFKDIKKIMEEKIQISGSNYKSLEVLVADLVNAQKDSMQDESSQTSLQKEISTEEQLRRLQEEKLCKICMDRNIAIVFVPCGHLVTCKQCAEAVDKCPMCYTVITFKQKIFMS

[11] = tested on: XIP peptide (Xip251-270) binding; experiment: XIP fragment 251-270 binding compounds – biochemical, small-molecule microarray, fluorescence 635/667 nm, 0.1 µg/mL protein, primary screen (AID 1182); details: fluorescent protein binding, 635 nm, higher = more signal, called active from +8 up or from −8 down
[12] = tested on: XIP peptide (Xip251-270); experiment: compounds binding XIP fragment 251-270 – biochemical, small-molecule microarray, fluorescence 635/667 nm, 0.5 µg/mL protein, primary screen (AID 1183); details: fluorescence 635 nm, higher = more signal
[13] = blood-stage malaria parasite viability loss – strain 3D7, DAPI fluorescence, 100 nL, primary screen (AID 1184);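 further: parasites grown inside human red blood cells in medium with human serum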; details: P. falciparum 3D7 growth, 3 d, higher = more signal
[14] = target: Homeobox protein Hox-A13 (Mus musculus) (UniProt Q62424); experiment: disruptors of Hoxa13 oligonucleotide interaction – biochemical, fluorescence polarization, labeled oligonucleotide, primary screen (AID 1185); details: Hoxa13:DNA binding, 15 min, higher = more signal, called active from +8 up or from −8 down
Sequence of Homeobox protein Hox-A13 (Mus musculus) (Q62424 whole entry, looked up): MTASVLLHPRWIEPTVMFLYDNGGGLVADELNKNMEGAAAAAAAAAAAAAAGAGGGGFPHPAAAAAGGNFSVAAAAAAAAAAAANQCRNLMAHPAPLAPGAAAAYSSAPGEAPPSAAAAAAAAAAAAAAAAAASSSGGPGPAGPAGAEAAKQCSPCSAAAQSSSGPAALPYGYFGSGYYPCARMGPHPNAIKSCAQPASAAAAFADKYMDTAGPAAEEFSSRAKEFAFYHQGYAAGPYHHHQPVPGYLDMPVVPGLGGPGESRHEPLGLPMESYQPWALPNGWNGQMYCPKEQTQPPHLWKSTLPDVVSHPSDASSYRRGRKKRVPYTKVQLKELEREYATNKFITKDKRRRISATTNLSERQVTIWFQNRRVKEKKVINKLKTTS

[15] = blockers of DNA damage checkpoint Chk1 activation – imaging, HeLa, hydroxyurea, phospho-Chk1 antibody, percent positive cells, primary screen (AID 1186); details: hydroxyurea-induced phospho-Chk1 immunofluorescence imaging, higher = more signal
[16] = blockers of DNA damage checkpoint Chk1 activation – imaging, HeLa, hydroxyurea, phospho-Chk1 nuclear intensity, primary screen (AID 1187); details: hydroxyurea-induced phospho-Chk1 immunofluorescence imaging, higher = more signal

SMILES | z-score [1] | z-score [2] | z-score [3] | composite z-score [4] | z-score [5] | z-score [6] | z-score [7] | z-score [8] | z-score [9] | composite z-score [10] | composite z-score [11] | composite z-score [12] | z-score [13] | z-score [14] | z-score [15] | z-score [16]
CC(C)[Si](C#CCCCC#N)(Oc1ccccc1Br)C(C)C | -0.192 | -3.82 (inactive) | 0.456 (inactive) | 0.0781 (inactive) | 0.313 (inactive) | -0.218 (inactive) | -0.9 (inactive) | -0.832 (inactive) | -0.193 | -0.0525 | 0.983 (inactive) | -0.0206 | 0.306 | -1.08 (inactive) | 0.365 (inactive) | 0.0882 (inactive)
[N-]=[N+]=NCc1ccccc1[C@@H]1OC(c2ccc(OCCCO)cc2)=N[C@]1(CCS(=O)(=O)c1ccccc1)C(=O)N1CCCCC1 | -0.227 | 0.287 (inactive) | -0.814 (inactive) | 0.667 (inactive) | 0.286 (inactive) | -0.0163 (inactive) | -0.523 (inactive) | -0.213 (inactive) | -0.808 | 0.0174 | 0.603 (inactive) | 0.772 | -2.23 | -1.6 (inactive) | 0.202 (inactive) | 0.161 (inactive)
NCCCCCNC(=O)[C@H]1C[C@H]2C(=O)N[C@@H](Cc3ccccc3)C(=O)N2[C@H]1c1cccc(OCCO)c1 | 0.391 | -1.84 (inactive) | 1.04 (inactive) | 0.884 (inactive) | 0.022 (inactive) | -0.439 (inactive) | -0.154 (inactive) | 0.496 (inactive) | 0.953 | -0.0599 | 1.51 (inactive) | 0.683 | -0.329 | -3.23 (inactive) | 0.0742 (inactive) | 0.304 (inactive)
C=C[C@H](C)[C@@H](OC(=O)Nc1ccc(SC)cc1)c1ccc(O)c2ccccc12 | -0.752 | -18.2 (active) | -3.78 (inactive) | -1.84 (inactive) | 0.908 (inactive) | -5.28 (inactive) | -0.33 (inactive) | -0.638 (inactive) | -3 | -0.258 | 0.68 (inactive) | 0.248 | -0.127 | -4.35 (inactive) | 1.16 (inactive) | 0.893 (inactive)
COC(=O)c1c(CC[C@@H](CO)NC(=O)N[C@H](Cc2ccccc2)Cn2cc(-c3ccccn3)nn2)oc(C(C)=O)c1C(=O)OC | -1.62 | -0.295 (inactive) | -1.13 (inactive) | 0.0502 (inactive) | -0.0149 (inactive) | -0.559 (inactive) | -0.347 (inactive) | -0.793 (inactive) | -0.857 | -0.135 | 0.593 (inactive) | 0.0667 | 0.0007 | -4.84 (inactive) | 0.269 (inactive) | 0.15 (inactive)
COc1ccc(NN2C(C(O)c3ccc(N(C)C)cc3)C=CC3C(=O)N(C4CCCCC4)C(=O)C32)cc1 (stereo not given) | 0.252 | -0.796 (inactive) | -0.0447 (inactive) | 0.128 (inactive) | 0.862 (inactive) | -0.0156 (inactive) | -0.723 (inactive) | -0.224 (inactive) | -1 | 0.17 | 1.02 (inactive) | 0.68 | -0.087 | -4.68 (inactive) | -0.217 (inactive) | -0.837 (inactive)
COc1ccc(CCNC(=O)[C@@]2(C)c3ccccc3C(=O)N(c3ccc(C)cn3)[C@H]2c2ccc(CO)cc2)cc1 | 0.437 | -0.673 (inactive) | 0.978 (inactive) | -0.907 (inactive) | -0.301 (inactive) | 0.0798 (inactive) | 0.0083 (inactive) | 0.737 (inactive) | 0.933 | -0.0838 | 1.66 (inactive) | 0.639 | 1.36 | -1.58 (inactive) | 0.366 (inactive) | 0.822 (inactive)
COC(=O)C[C@H]1O[C@@H](CCc2ccccc2)[C@@H](C)[C@@H]1[Si](C)(C)c1ccc(OC)cc1 | 0.294 | -0.938 (inactive) | -0.229 (inactive) | 0.656 (inactive) | -0.529 (inactive) | 0.725 (inactive) | -0.0089 (inactive) | -1.12 (inactive) | -0.206 | 0.152 | -0.633 (inactive) | -0.919 | -1.63 | -4.56 (inactive) | 0.0465 (inactive) | 0.33 (inactive)
COc1cc(CO)cc(I)c1O[C@H]1C=C(C(=O)NCCO)C[C@@H](N(C(=O)c2cc3ccccc3oc2=O)C2CCCCCC2)[C@@H]1O | -0.163 | -1.66 (inactive) | 1.11 (inactive) | -0.346 (inactive) | -0.377 (inactive) | -0.0819 (inactive) | 2.12 (inactive) | 0.435 (inactive) | -0.335 | -0.154 | -0.207 (inactive) | 0.466 | -1.8 | -7.6 (inactive) | 0.21 (inactive) | 0.722 (inactive)
COCCOC(=O)N1C(=O)[C@@]2(c3cc(C#CC4(O)CCCCCC4)ccc31)[C@H](c1ccccc1OCCO)N1[C@H](c3ccccc3)[C@H](c3ccccc3)OC(=O)[C@H]1[C@@H]2C(=O)N1CCc2cc(OC)c(OC)cc2C1 | 0.598 | 2.06 (inactive) | -0.9 (inactive) | 0.445 (inactive) | 2.26 (inactive) | 3.05 (inactive) | -0.404 (inactive) | -0.405 (inactive) | -0.203 | -0.127 | 0.164 (inactive) | 0.741 | -1.89 | -0.494 (inactive) | -0.149 (inactive) | 0.27 (inactive)
